High-throughput results deposited in PubChem by National Center for Advancing Translational Sciences (NCATS).
TRb-SRC2 inh: inhibitors of human thyroid hormone receptor beta-SRC2 interaction; 280,000 tested, 0.065% active; AID 1469; TRbeta-SRC2 peptide binding, fluorescence polarization; receptor liganded with 1 µM T3; Potency, µM (top dose mostly 106 µM), without a hit: at the highest dose activity change, negative = inhibition, hits mostly inhibitors;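 also: plate controls were bound peptide for no effect and peptide without receptor for full effect; nearly all actives have a fitted effect of over 50% in size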
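Fluorescence polarization of 20 nM Texas Red SRC2 peptide (20-aa NR interaction domain) bound to 0.6 uM human TRb ligand-binding domain, with 1 uM T3, after 5 hr at ambient temperature; inhibition seen as decreased polarization.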
APE1 inh-1: inhibitors of human APE1 endonuclease | recombinant APE1, TAMRA/BHQ-2 abasic DNA cleavage fluorescence | P27695 | AID 2517 | 350,000 tested, 0.35% active | Potency, µM (highest dose often 65.8 µM), for the others: at the top dose activity change, negative = inhibition, usual class: inhibitors;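 also: plate controls were vehicle for no effect and reference inhibitor for full effect; nearly all actives have a fitted effect of over 55% in size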
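Compound pre-exposure to 0.75 nM APE1, 15 min at ambient temperature. Reaction initiated with 50 nM TAMRA/BHQ-2 THF substrate, read immediately in kinetic mode, 525 nm excitation, 598 nm emission.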
BLM inh: inhibitors of human Bloom syndrome helicase BLM; recombinant BLM DNA unwinding, fluorescence dequenching; Potency, µM (top dose mostly 56.1 µM), inactives show at the highest dose activity change, negative = inhibition, most hits filed as inhibitors; 350,000 tested, 0.2% active;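 also: plate controls were vehicle for no effect and no enzyme for full effect; nearly all actives have a fitted effect of over 35% in size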
RECQ1 inh: RECQ1 (human) helicase inhibition | P46063 | 240,000 tested, 0.54% active | Potency, µM (top dose mostly 57.3 µM), without a hit: top-dose activity, negative = inhibition, hits mostly inhibitors | RECQ1 DNA unwinding, red fluorescence kinetic read;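 also: plate controls were vehicle for no effect and no enzyme for full effect; nearly all actives have a fitted effect of over 30% in size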
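50 nM RECQ1T1 preincubated 15 min with compound in Tris pH 8.0 buffer with MgCl2, DTT, Tween-20 and 2.5 ug/ml poly(dI-dC); started with 200 nM TAMRA/BHQ-2 forked duplex and 2 mM ATP. Unwinding read as fluorescence (525/598 nm), two reads 2 h apart.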
TexasRed fluor: alters Texas Red total fluorescence, flagging assay interference; TRb/SRC2 Texas Red total fluorescence interference; Potency, µM (series often up to 106 µM), without a hit: at the highest dose fluorescence change, negative = quenching; 280,000 tested, 0.29% active; AID 1479; active = well fitted curve in either direction with a large enough effect; inconclusive = small, poorly fitted or top-dose-only effect
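Flags fluorescent or light-absorbing compounds by total fluorescence, S + 2P, at 555 nm excitation and 632 nm emission. Mixture: 20 nM Texas Red SRC2 peptide, 0.6 uM human TRb LBD, 1 uM T3, 5% DMSO; compound exposure 5 h at ambient temperature.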
GoLoco inh red: blocks human Gai1 binding to RGS12 GoLoco peptide, red readout; Gai1:RGS12 GoLoco peptide FP, rhodamine, 10 min; Potency, µM (top dose mostly 61.6 µM), inactives show at the top dose activity, negative = inhibition, most hits filed as inhibitors; 230,000 tested, 0.44% active; active = well fitted inhibition curve with a large enough effect, not every such curve was filed as active; inactive = no such curve, though single readings can be large or run the other way; also: nearly all actives have a fitted effect of over 30% in size
APE1 dye cs: DNA dye displacement counter-screen activity; shares compounds with APE1 inh-1; DNA fluorescent dye displacement counterscreen, fluorescence; Potency, µM (series often up to 28.5 µM), for inactives: top-dose activity change, negative = inhibition, most hits filed as inhibitors; 480 tested, 7% active; AID 2564;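 also: loss of thiazole orange fluorescence as the dye is displaced from duplex DNA; 0% = ThO with dsDNA and no compound and -100% = ThO without dsDNA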
EndoIV counter: blocks E. coli endonuclease IV DNA cleavage; shares compounds with APE1 inh-1; E. coli Endo IV, fluorogenic AP-site DNA cleavage; 560 tested, 4% active; Potency, µM (series often up to 27.1 µM), inactives show at the highest dose activity change, negative = inhibition, hits mostly inhibitors; AID 2565;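 also: plate controls were uninhibited enzyme wells for no effect and no enzyme buffer wells for full effect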
APE1 inh-2: APE1 (human) endonuclease inhibition, confirmation; purified APE1, fluorogenic abasic-site DNA cleavage; shares compounds with APE1 inh-1; 750 tested, 44% active; Potency, µM (top dose mostly 57.1 µM), for inactives: top-dose activity change, negative = inhibition, usual class: inhibitors; also: nearly all actives have a fitted effect of over 30% in size
APE1 FP inh: APE1 (human) DNA binding inhibition, fluorescence polarization | 480 tested, 7% active | shares compounds with APE1 inh-1 | Potency, µM (series often up to 28.5 µM), for the others: at the highest dose activity, negative = inhibition, usual class: inhibitors | APE1 binding to TAMRA-labelled double-stranded DNA, fluorescence polarization displacement | AID 2573
Starred values were filed as active, the others as inactive; i = inactive; ? = inconclusive; . = not tested or not shown; [ ] = remark or other dose. Hits are enriched below; roughly 0.9% of the tested compounds scored in any of these assays. Unless noted, calls follow the shape of the dose curve; as a rule, active = well fitted curve in the direction sought with a large enough effect; inconclusive = small, poorly fitted or top-dose-only effect, or another doubt; inactive = no such curve, though single readings can be large; an effect the other way counts as inactive or inconclusive. Unless noted, % is scaled to controls: 0 for no effect and ±100 for the full control effect; potency is read from the fitted curve at half-maximal effect.

SMILES | TRb-SRC2 inh | APE1 inh-1 | BLM inh | RECQ1 inh | TexasRed fluor | GoLoco inh red | APE1 dye cs | EndoIV counter | APE1 inh-2 | APE1 FP inh
Cc1ccc(NC(=O)CN2C(=O)N/C(=C\c3cccn3-c3cccc(C(=O)O)c3)C2=O)cc1 | -6% | 3.5µM* | -10% | ? | -1% | 10% | -5% | -2% | 14µM* | 14µM*
O=C(NNC(=O)c1ccc(Br)o1)c1ccc(NC(=O)c2ccccc2)cc1 | 8% | 14µM* | -10% | i | -5% | 9% | 4% | 1% | ? | 1%
Cc1cccc(-n2c(O)c(C=Nc3cccc(O)c3)c3ccccc3c2=O)n1 | 7% | -2% | -5% | -12% | 0% | 5% | . | . | . | .
C=C(Cl)COc1ccc2c(CCC)cc(=O)oc2c1 | -2% | 15% | -6% | -3% | 1% | 14% | . | . | -27% | .
Cc1cc(C(=O)O)ccc1-c1ccc(/C=C2\NC(=O)N(Cc3ccc(F)cc3)C2=O)o1 | -9% | 13µM* | 5% | -28% | -3% | -7% | ? | 4% | 40µM* | -1%
CC(=O)C1=C(O)C(=O)N(Cc2ccccc2)C1c1ccco1 (stereo unspecified) | 5% | 1µM* | -6% | -15% | -4% | -7% | -5% | 5% | ? | 0%
Cc1ccc(C(=O)Nc2cccc(C(F)(F)F)c2)cc1Nc1ccccn1 | -2% | 35µM* | -13% | -19% | -1% | -2% | -10% | 12% | ? | 2%
Cc1ccc2oc(=O)n(CC(=O)OC(C)C)c2c1 | 9% | ? | 3% | -8% | 2% | 10% | -11% | -4% | -8%[24.4 µM] | ?
NS(=O)(=O)c1ccc(N/N=C/c2ccc(O)c(O)c2O)c([N+](=O)[O-])c1 | 2% | 2µM* | 16µM* | 3.2µM* | ? | -11% | 13µM* | 23% | 5.6µM* | -9%
CCOc1ccc(C(=O)Nc2cc(-c3nc4ccccc4[nH]3)ccc2C)cc1[N+](=O)[O-] | -10% | 5% | -11% | -19% | 1% | 2% | . | . | . | .
N#C/C(=C\c1ccc(O)c(O)c1)C(=O)c1ccc(O)c(O)c1 | -3% | 0.095µM* | . | 1.6µM* | -6% | 34% | . | ? | 0.2µM* | .
O=C(CSc1nnc(-c2cccc(S(=O)(=O)N3CCCC3)c2)n1-c1ccccc1)Nc1ccc(C(=O)O)cc1 | 6% | -2% | ? | -13% | -7% | 1% | . | . | ? | .
N#Cc1c(-c2cccc(Br)c2)no[n+]1[O-] | . | -10% | . | . | . | . | . | . | . | .
c1ccc2cc3c(ccc4ccccc43)cc2c1 | 0%[201 µM] | . | . | . | -4%[201 µM] | . | . | . | . | .
Cc1cc[n+](-c2[nH]c(=O)sc2/C=N/N=C(\[O-])c2ccccc2)cc1C | 4% | 18µM* | -14% | 28µM* | -6% | 4% | 141% | 8% | ? | -7%
Cc1c(O)cc2c(c1O)C(=O)CC(c1ccccc1)O2 (stereo unspecified) | 1% | ? | -8% | i | 1% | 0% | . | . | . | .
O=C1CNC(=O)/C1=C/c1ccc(O)cc1 | 4% | 0.89µM* | 1% | 1% | 0% | -11% | 1% | -1% | ? | 11%
O=C1c2c(O)cccc2C(C2OC(CO)[C@@H](O)[C@H](O)[C@H]2O)c2cc(CO)cc(O)c21 (stereo partly specified) | . | 20% | . | . | . | . | . | . | . | .
Cc1ccccc1-c1ccc2ncnc(NCc3cccs3)c2c1 | . | 7.1µM* | -25% | ? | . | 109% | ? | -96%[57.1 µM] | 14µM* | 46%[57.1 µM]
COC/C=C/C1=CC2=CC(=O)C(C)(OC(=O)c3ccco3)C(=O)C2=CO1 (stereo unspecified) | -8% | 20µM* | -14% | 28µM* | 3% | 27% | ? | ? | ? | 13µM*
COc1cc(N)c(Cl)cc1C(=O)OCCN1CCCCC1 | -6% | ? | -2% | -5% | 5% | 12% | -3%[57.1 µM] | 26%[57.1 µM] | -4% | -2%[57.1 µM]
CC(=O)CC(=O)Nc1ccc(C)cc1C | 5%[201 µM] | . | . | . | -10%[201 µM] | . | . | . | . | .
CC(=O)Oc1ccc2c(=O)c(/C=N/c3cc(=O)[nH]c(=S)[nH]3)coc2c1 | -1% | 6% | 0% | 0% | -4% | -5% | . | . | -39% | .
O=C(CCN1C(=O)/C(=C/c2ccco2)SC1=S)Nc1ccc(O)cc1C(=O)O | . | -5% | 29% | . | . | . | . | . | . | .
O=C(NCc1ccccc1Cl)c1cnc(N2CCOCC2)c2ccccc12 | 0% | . | -3% | . | 4% | . | . | . | . | .
SMILES | TRb-SRC2 inh | APE1 inh-1 | BLM inh | RECQ1 inh | TexasRed fluor | GoLoco inh red | APE1 dye cs | EndoIV counter | APE1 inh-2 | APE1 FP inh
O=C1CCCc2oc3ccc(NS(=O)(=O)c4cccc5cccnc45)cc3c21 | 9% | ? | -1% | 9% | -1% | 0% | . | . | ? | .
COc1ccc(-c2nnc(-c3cc4ccccc4oc3=O)o2)cc1 | 11% | 7% | 0% | 2% | -2% | -10% | . | . | . | .
O=C(Nc1cccc(S(=O)(=O)N2CCOCC2)c1)C1CCCCN1S(=O)(=O)c1ccccc1 (stereo unspecified) | . | -9% | . | . | . | . | . | . | . | .
N#Cc1c(-c2cccc(O)c2)no[n+]1[O-] | . | -3% | . | . | . | . | . | . | . | .
Cc1ccc(C(=O)Nc2nc3nc(-c4ccccc4)cc(=O)n3[nH]2)cc1 | 8% | -1% | 1% | -5% | -1% | 17% | . | . | ? | .
COc1cccc([C@@H]2Oc3ccc(Br)cc3C(=O)[C@H]2OC(=O)NS(=O)(=O)c2ccc(F)cc2)c1 | 13% | 19% | -5% | -17% | -3% | 63% | . | . | . | .
O=C1c2ccccc2C(=O)c2c1cccc2N(CCO)CCO | . | 7% | -6% | . | . | . | . | . | . | .
